A selection: hits, their analogues and other compounds. The true share with any hit is near 11%.
G9a block: inhibitors of human histone lysine methyltransferase G9a; Q96KQ7; G9a H3K9 monomethylation, AlphaScreen, 2 h; Potency, µM (top dose mostly 102 µM), for inactives: at the highest dose activity, negative = inhibition, usual class: inhibitors; 350,000 tested, 8.8% active; AID 504332; further: on the % scale 0 is the no-effect control and ±100 the full control effect; nearly all actives have a fitted effect of over 75% in size
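Using a bead-based AlphaScreen, monomethylated H3K9 product from 2 h room-temperature reactions (G9a 20 nM, peptide 500 nM, SAM 20 uM) was detected with 0.5 ug/mL rabbit anti-H3K9me1 antibody.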
HP1b chromo inh: blocks HP1-beta chromodomain binding to methylated histone tails. P83916. 390,000 tested, 0.56% active. Potency, µM (highest dose often 114 µM), inactives show at the top dose activity change, negative = inhibition, hits mostly inhibitors. AlphaScreen HP1-beta / biotin-H3K9me3 peptide binding. AID 540317; further: nearly all actives have a fitted effect of over 70% in size
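Compound inhibition of the preformed complex between 50 nM HP1-beta and 50 nM biotinylated H3K9me3 peptide was read by AlphaScreen. Buffer was PBS pH 7.4 with 0.01% Tween-20. Incubations ran 30 min at room temperature, with 10 ug/mL donor/acceptor beads.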
L3MBTL1 inh: L3MBTL1 (human) inhibition; Q9Y468; AlphaScreen L3MBTL1–H3K9me1 peptide binding; Potency, µM (titrated, usually from 57.1 µM), for inactives: at the highest dose activity, negative = inhibition, usual class: inhibitors; 230,000 tested, 0.66% active; AID 485360; further: on the % scale 0 is the no-effect control and ±100 the full control effect; nearly all actives have a fitted effect of over 60% in size
Target sequence (Q9Y468 whole entry, looked up): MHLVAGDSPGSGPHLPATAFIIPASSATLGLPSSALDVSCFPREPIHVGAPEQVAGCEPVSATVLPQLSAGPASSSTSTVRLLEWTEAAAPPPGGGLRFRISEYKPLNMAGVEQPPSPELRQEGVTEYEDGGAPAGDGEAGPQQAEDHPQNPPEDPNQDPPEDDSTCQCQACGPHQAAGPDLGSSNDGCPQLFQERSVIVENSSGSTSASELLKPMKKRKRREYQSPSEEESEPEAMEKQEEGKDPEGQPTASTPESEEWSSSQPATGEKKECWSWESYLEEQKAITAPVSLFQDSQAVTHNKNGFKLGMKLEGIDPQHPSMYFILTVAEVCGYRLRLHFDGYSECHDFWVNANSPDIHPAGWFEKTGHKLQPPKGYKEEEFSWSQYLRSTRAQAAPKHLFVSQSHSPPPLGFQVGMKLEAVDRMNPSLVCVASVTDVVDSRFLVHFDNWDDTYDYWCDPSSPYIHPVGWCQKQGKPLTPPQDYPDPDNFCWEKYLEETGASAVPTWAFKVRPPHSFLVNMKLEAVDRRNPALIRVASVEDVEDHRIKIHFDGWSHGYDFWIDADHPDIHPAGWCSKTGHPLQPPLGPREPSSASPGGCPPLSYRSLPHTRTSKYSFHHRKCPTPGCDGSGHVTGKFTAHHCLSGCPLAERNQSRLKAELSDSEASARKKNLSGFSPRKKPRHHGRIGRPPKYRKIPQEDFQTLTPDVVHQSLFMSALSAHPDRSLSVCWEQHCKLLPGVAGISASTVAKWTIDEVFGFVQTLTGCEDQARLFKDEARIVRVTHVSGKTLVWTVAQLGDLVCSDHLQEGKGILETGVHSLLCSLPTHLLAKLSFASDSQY
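Displacement of a biotinylated histone H3(1-15) peptide monomethylated at Lys9 (75 nM) from L3MBTL1 (50 nM) was measured by AlphaScreen after a 30 min room-temperature compound incubation; cefsulodin titration served as intraplate control.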
JMJD2A Tudor: blocks the human JMJD2A Tudor domain | AlphaScreen JMJD2A-Tudor / H3K4me3 peptide binding | Potency, µM (titrated, usually from 114 µM), for the others: at the highest dose activity change, negative = inhibition, usual class: inhibitors | 390,000 tested, 4.4% active | AID 504339; further: on the % scale 0 is the no-effect control and ±100 the full control effect; nearly all actives have a fitted effect of over 50% in size
BAZ2B inh: inhibitors of human BAZ2B bromodomain. AID 504333. Potency, µM (doses to about 114 µM), for the others: top-dose activity change, negative = inhibition, most hits filed as inhibitors. AlphaScreen BAZ2B-H3K14Ac peptide displacement. 360,000 tested, 4.4% active; further: on the % scale 0 is the no-effect control and ±100 the full control effect; nearly all actives have a fitted effect of over 60% in size
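BAZ2B (50 nM) with biotin-H3(5-23)K14Ac peptide (50 nM) in PBS pH 7.4, 0.01% Tween-20, preformed 30 min, then compound 30 min at room temperature; top concentration 110uM. AlphaScreen streptavidin donor/nickel chelate acceptor beads (10 ug/mL final), 20 min dark, signal read.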
* hit, by the source's call; ? = inconclusive; / = no result given; ! = a repeat was not active; [ ] = remark or other dose. The call rests on the fitted dose curve; in most records, active means well fitted inhibition curve with a large enough effect; inconclusive means small, poorly fitted or top-dose-only effect; inactive means no such curve, though single readings can be large or run the other way. Potency means the concentration at half of the fitted maximal effect.

SMILES	G9a block	HP1b chromo inh	L3MBTL1 inh	JMJD2A Tudor	BAZ2B inh
COc1cc(C2CC(=O)Oc3cc(C)c(Cl)cc32)cc(OC)c1OC (stereo unspecified)	21%	/	/	/	/
O=C(N=C1c2ccccc2CN1c1ccccc1)c1cccc([N+](=O)[O-])c1	50µM*	-22%	-4%	?	-33%
CC(=O)c1ccc(NC(=O)c2ccccc2Sc2ncnc3sc(C)c(C)c23)cc1	32µM*	20%	-2%	-21%	-36%
C/C(=N\NC(=O)CN(c1ccccc1Br)S(C)(=O)=O)c1cccs1	/	-5%	6%	22µM*	-3%
COc1cc2c(cc1O)CCC1C2CC[C@]2(C)[C@@H](O)CC[C@@H]12 (stereo partly specified)	40µM*	/	/	/	/
COCCNC(=O)C1=C(N)C(C(=O)Nc2ccc(C)c(S(=O)(=O)N3CCCCC3)c2)SC1=Nc1ccc(C)cc1C (stereo unspecified)	50µM*	-9%	/	-35%	-8%
CCOC(=O)C1=C(C)N=c2s/c(=C/c3ccc(OCC(=O)O)cc3)c(=O)n2C1c1ccc(SC)cc1 (stereo unspecified)	/	/	?	/	35µM*
COc1ccccc1C1/C(=C(\O)c2ccc3c(c2)OCCO3)C(=O)C(=O)N1CCCn1ccnc1 (stereo unspecified)	40µM*	17%	/	-29%	?
COc1ccc2c(c1)C(C)CC(C)(C)N2C(=O)Nc1ccccc1 (stereo unspecified)	22µM*	6%	-2%	0%[57.1 µM]	?
Cc1cc2cc(C(c3nnnn3Cc3ccccc3)N3CCc4ccccc43)c(=O)[nH]c2cc1C (stereo unspecified)	?	-1%	/	?	?
CCc1ccc2[nH]c(=O)c(CN(Cc3ccccc3)Cc3nnnn3Cc3ccco3)cc2c1	10µM*	10%	-2%	?	-5%
Cc1ccc(C(=O)/C=C/c2cn(CC(O)CN3CCCCCC3)c3ccccc23)cc1 (stereo unspecified)	?	-21%	/	50µM*	?
CCC1(CC)C(=O)C2=C3C1[C@H](C(=O)OC)CC(C(=O)OC)C[C@H]3[C@H]1C(=O)N(C)C(=O)[C@H]1[C@H]2C (stereo partly specified)	/	23%	/	-17%	/
CC(Sc1nnc(-c2cccnc2)n1N)C(=O)Nc1ccc2c(c1)OCCO2 (stereo unspecified)	56µM*	21%	-13%	-21%	-21%
C/C(=N\NC(=O)c1cccc2ccccc12)c1ccccn1	/	16%	/	56µM*	16µM*
O=S(=O)(O)CCCS(=O)(=O)O	-43%[12.7 µM]	/	/	/	/
COc1cc(/C=C/C(=O)c2ccccc2O)cc(OC)c1OC	45µM*	-32%	-7%	50µM*	56µM*
NC(=NC1C2CC3CC(C2)CC1C3)Nc1ccc(I)cc1 (stereo unspecified)	28µM*!	/	/	/	/
COc1ccc2c(C(=O)NCCCCO)c(-c3ccc(S(C)(=O)=O)cc3)sc2c1	/	54%	6%	-11%	/
O=C(COc1ccccc1)N1CCN(S(=O)(=O)c2cccs2)CC1	3%[12.7 µM]	21%	/	5%	12%
COc1ccc(N2CCN(c3nc(NCCO)nc(N4CCOCC4)n3)CC2)cc1	?	-16%	-3%	-31%	?
Cc1ccc(S(=O)(=O)N2CCC(n3nnc4cc(C)ccc43)CC2)cc1	7%[59 µM]	22%	-10%	-14%	-6%
O=C(NNc1ccc(-c2csnn2)cc1)c1ccccc1C(F)(F)F	28µM*	25%	7%	-9%	0%
C=CCc1cc(C)ccc1OCCOCCC(C(=O)OCC)C(=O)OCC	55%[59 µM]	88%	114%	8%	172%
COc1ccccc1/C=C/C(=O)OCC(=O)NCc1ccco1	4%[59 µM]	-11%	-9%	-31%	?
CN(C)CCN(Cc1ccco1)C(=O)c1cc2c(s1)-c1ccccc1OC2	7%[59 µM]	33%	/	-5%	-15%
COc1ccc(C(=O)NC(=S)N2CCOCC2)cc1[N+](=O)[O-]	35µM*	39%	/	-4%	-16%
CCOc1ccccc1NC(=O)N(C)CCc1c(C)nn(CC)c1C	1%[59 µM]	43%	/	-7%	-6%
COC(=O)c1ccccc1-c1ccc(C(c2c(C)[nH][nH]c2=O)c2c(C)[nH][nH]c2=O)o1	2%	1%	4%	-29%	-11%
CC1=C(c2ccc(C(C)C)cc2)S(=O)(=O)NC1=NCc1ccc(OC(C)C)cc1	-38%[59 µM]	33%	/	-13%	-8%

Screening results from PubChem BioAssay.
